Source: PubChem
The list is not random: actives were taken first. Their share in the collection is about 18%.
TGFb SMAD3 inh: TGF-b pathway inhibition | 410,000 compounds, 1.2% hits | HepG2 CAGA-GFP TGF-b/SMAD3 reporter, GFP fluorescence, 18 h; TGF-beta stimulated, 500 pg/mL final | Potency, µM (highest dose often 46.1 µM), for the others: at the top dose activity, negative = inhibition, usual class: inhibitors; note: potency is the fitted concentration of half-maximal effect; % is set by controls: 0 for no effect and ±100 for the full control effect; nearly all actives have a fitted effect of over 65% in size
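Using HEPG2 CAGA-GFP reporter cells at 1000 cells/well, we pinned test compounds, stimulated with recombinant TGF-beta (500 pg/mL final) and measured total well GFP after 18 h.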
HepG2 tox: HepG2 cytotoxicity, counter-screen for TGF-b inhibitors. 410,000 compounds, 0.76% hits. HepG2 CAGA-GFP viability, ATP luminescence, 18 h. Potency, µM (titrated, usually from 46.1 µM), for inactives: at the highest dose activity change, negative = cytotoxicity, most hits filed as cytotoxic; note: potency is the fitted concentration of half-maximal effect
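CellTiter-Glo luminescence gave cytotoxicity after 18 hours at 37 degrees C. The cells were HepG2 CAGA-GFP in 1% FBS DMEM, stimulated with 500 pg/mL TGF-beta after compound addition. %Activity was normalised to no-cell wells (complete cell-killing) and DMSO (no toxicity), and curves were fitted and classified.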
TDP1 cell noCPT: qHTS for Inhibitors of human tyrosyl-DNA phosphodiesterase 1 (TDP1): qHTS in cells in absence of CPT | DT40 Tdp1-/- hTDP1 cells, no CPT, ATP luminescence, 48 h | 420,000 compounds, 15% hits | AID 686978, 2013 | Potency, µM (top dose mostly 46.2 µM), inactives show top-dose activity change, negative = growth inhibition, hits mostly inhibitors; note: potency is the fitted concentration of half-maximal effect; % is set by controls: 0 for no effect and ±100 for the full control effect; nearly all actives have a fitted effect of over 55% in size
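Camptothecin absent (DMSO only). Human TDP1-complemented DT40 knockout cells, 400 cells/well, 37 °C for minimum 48 hr; ATP measured via CellTiter-Glo, 30 min dark incubation, luminescence.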
TDP1 inh: inhibitors of human tyrosyl-DNA phosphodiesterase TDP1; recombinant TDP1, AlphaScreen DNA substrate cleavage; Q9NUW8; 350,000 compounds, 0.28% hits; AID 485290; Potency, µM (highest dose often 130 µM), for the others: top-dose activity change, negative = inhibition, most hits filed as inhibitors; note: potency is the fitted concentration of half-maximal effect; % is set by controls: 0 for no effect and ±100 for the full control effect; nearly all actives have a fitted effect of over 40% in size
Target sequence (Q9NUW8 whole entry, looked up): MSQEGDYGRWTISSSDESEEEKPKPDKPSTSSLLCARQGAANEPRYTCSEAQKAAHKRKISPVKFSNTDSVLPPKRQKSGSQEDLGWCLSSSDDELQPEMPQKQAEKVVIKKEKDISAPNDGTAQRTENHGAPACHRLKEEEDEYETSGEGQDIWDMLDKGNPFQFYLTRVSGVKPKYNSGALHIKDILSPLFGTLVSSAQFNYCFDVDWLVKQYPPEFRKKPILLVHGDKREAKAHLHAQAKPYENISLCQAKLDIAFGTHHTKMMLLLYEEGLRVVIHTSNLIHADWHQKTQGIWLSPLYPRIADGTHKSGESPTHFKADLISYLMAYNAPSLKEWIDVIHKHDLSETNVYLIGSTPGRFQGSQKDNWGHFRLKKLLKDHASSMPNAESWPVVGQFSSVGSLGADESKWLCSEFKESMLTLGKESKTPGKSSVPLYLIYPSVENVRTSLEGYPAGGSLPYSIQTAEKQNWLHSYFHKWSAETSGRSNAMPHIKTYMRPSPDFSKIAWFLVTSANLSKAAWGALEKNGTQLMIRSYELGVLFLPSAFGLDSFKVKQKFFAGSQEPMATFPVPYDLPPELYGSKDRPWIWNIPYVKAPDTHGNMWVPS
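E. coli-derived human Tdp1, 1 nM final. Cpd preinc 15 min RT; substrate 15 nM final, 5 min RT; AS bead mix 10 ug/ml final, 10 min RT. Signal loss = tyrosine-FITC cleavage. No-enzyme wells = max signal.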
TDP1 cell CPT: DT40-hTDP1 cell growth loss with CPT. chicken DT40 Tdp1-/-;hTDP1 cells + 20 nM CPT, ATP luminescence, 48 h. Potency, µM (highest dose often 46.2 µM), inactives show at the highest dose activity change, negative = growth inhibition, hits mostly inhibitors. 420,000 compounds, 12% hits. AID 686979; note: potency is the fitted concentration of half-maximal effect; % is set by controls: 0 for no effect and ±100 for the full control effect; nearly all actives have a fitted effect of over 55% in size
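Chicken DT40 Tdp1-/- cells complemented with human TDP1, 400 cells/well, exposed to compounds plus 20 nM camptothecin for at least 48 h at 37 C; viability read as ATP content by CellTiter-Glo luminescence.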
IL1B secr inh: inflammasome signaling inhibition, IL-1 beta readout; THP-1 LPS/ATP IL-1B secretion, AlphaLISA, 16 h; hits give low values; activity change, % at 57.5 µM; 360,000 compounds, 4.7% hits; in the data active = activity change below about -50%; inconclusive = mostly about -30% to -49%; note: % is set by controls: 0 for no effect and ±100 for the full control effect
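THP-1 cells pretreated 1 hr with compounds (up to 57.5 uM final), then stimulated with LPS (250 ng/mL final) plus ATP (1.25 mM final); secreted IL-1B measured by AlphaLISA after 16 hr, decreased signal indicating inhibition.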
* marks the source's active call; other numbers are inactive results; [ ] = dose if it differs, or a comment. Unless noted, calls come from the whole dose curve; as a rule, active = well fitted curve in the direction sought with a large enough effect; inconclusive = small, poorly fitted or top-dose-only effect, or another doubt; inactive = no such curve, though single readings can be large; an effect the other way counts as inactive or inconclusive.

`COc1ccc(-c2cc(C(F)(F)F)n3nc(C(=O)N4CCN(C(=O)c5ccco5)CC4)cc3n2)cc1` gave TGFb SMAD3 inh -3%, HepG2 tox -2%, TDP1 cell noCPT 21µM*, TDP1 cell CPT 15µM* and IL1B secr inh -15.
CC(=O)Nc1nc2cc3c(cc2s1)OCCO3 was read as TGFb SMAD3 inh -6%, HepG2 tox -18%, TDP1 cell noCPT 23µM*, TDP1 cell CPT inconclusive and IL1B secr inh inconclusive.
Oc1[nH]c2ccc(Br)cc2c1N=NC(=S)N1CCOCC1 was read as TGFb SMAD3 inh inconclusive, HepG2 tox -30%, TDP1 cell noCPT 0.73µM*, TDP1 inh 11%, TDP1 cell CPT 0.73µM* and IL1B secr inh 158.
For CCOc1ccc(NC(=O)NC2CCCc3ccccc32)cc1 (configuration not stated) the results were TGFb SMAD3 inh 12%, HepG2 tox 4%, TDP1 cell noCPT 0%, TDP1 inh 3%, TDP1 cell CPT -3% and IL1B secr inh 32.
Screening CCOc1ccc2nc(NCCNC(=O)Nc3ccccc3)c(C#N)cc2c1 returned TGFb SMAD3 inh -7%, HepG2 tox -28%, TDP1 cell noCPT inconclusive, TDP1 inh -2%, TDP1 cell CPT -27% and IL1B secr inh 1.
COc1cc(C(CCN2CCCCC2)c2c(OC)cc(OC)c3c(C)cc(=O)oc23)cc(OC)c1OC (configuration not stated) was read as TGFb SMAD3 inh -29%, HepG2 tox -11%, TDP1 cell noCPT 10µM*, TDP1 inh 5%, TDP1 cell CPT 10µM* and IL1B secr inh 12.
For Cc1ccc(NS(=O)(=O)c2ccc3c(c2)CCO3)cc1C the results were TDP1 inh 1%.
Screening Cc1ccc(C)c(-n2cc(CNCCCn3cccn3)c(-c3ccccc3)n2)c1 returned TGFb SMAD3 inh -28%, HepG2 tox -50%, TDP1 cell noCPT 21µM*, TDP1 inh -1%, TDP1 cell CPT 23µM* and IL1B secr inh inconclusive.
`Oc1ccc(Nc2nc(-c3ccc(Cl)cc3)nc3ccccc23)cc1` gave TGFb SMAD3 inh inconclusive, HepG2 tox 14µM*, TDP1 cell noCPT inconclusive, TDP1 inh 1% and TDP1 cell CPT inconclusive.
Screening COc1ccc(CCC(C)NCCc2ccc(Cl)cc2Cl)cc1 (configuration not stated) returned TGFb SMAD3 inh inconclusive, HepG2 tox 16µM*, TDP1 cell noCPT 23µM*, TDP1 inh 5%, TDP1 cell CPT inconclusive and IL1B secr inh -51*.
COc1cc(/C=C/C(=O)OCC(=O)N2CCN(S(=O)(=O)c3ccc(C)cc3C)CC2)cc(Cl)c1OC was read as TGFb SMAD3 inh inconclusive, HepG2 tox -2%, TDP1 cell noCPT 18µM*, TDP1 inh -6%[0.505 µM], TDP1 cell CPT inconclusive and IL1B secr inh 1.
CCC(=O)OC1(C(C)=O)CCC2C3CCC4=CC(=O)CCC4(C)C3CCC21C (configuration not stated) was read as TGFb SMAD3 inh -19%, HepG2 tox 9%, TDP1 cell noCPT 23µM*, TDP1 cell CPT -98% and IL1B secr inh -26.
For CCOC(=O)CNC(c1ccccc1)c1cc(Br)ccc1NC(=O)CCN1CCOCC1 (configuration not stated) the results were TGFb SMAD3 inh inconclusive, HepG2 tox 13µM*, TDP1 cell noCPT 0.82µM*, TDP1 inh 5%, TDP1 cell CPT 2.1µM* and IL1B secr inh inconclusive.
For CS(=O)(=O)N(CC(=O)N1CCOCC1)c1ccccc1 the results were TGFb SMAD3 inh -5%, HepG2 tox -2%, TDP1 cell noCPT 6%, TDP1 inh 0%, TDP1 cell CPT -1% and IL1B secr inh -8.
`COc1cc(/C=N/NC(=O)c2ccccc2Cl)ccc1Oc1ccc([N+](=O)[O-])cn1` gave TGFb SMAD3 inh -6%, HepG2 tox -4%, TDP1 cell noCPT inconclusive, TDP1 inh 8%, TDP1 cell CPT inconclusive and IL1B secr inh 17.
`O/N=C/c1ccc2cccc(O)c2n1` gave TGFb SMAD3 inh -15%, HepG2 tox -35%, TDP1 cell noCPT 6%, TDP1 inh 6%, TDP1 cell CPT 0% and IL1B secr inh 0.
For Cc1nc2nc(SCC(=O)NCCc3ccc(Cl)cc3)nn2c(C)c1Cc1c(F)cccc1Cl the results were TGFb SMAD3 inh inconclusive, HepG2 tox -7%, TDP1 cell noCPT -24%, TDP1 inh 5% and TDP1 cell CPT -7%.
`CCC1CN(C(=O)C2CCN(S(=O)(=O)c3c(C)noc3/C=C/c3ccc(C)cc3)CC2)c2cc(C)ccc2O1` (configuration not stated) gave TGFb SMAD3 inh -25%, HepG2 tox -7%, TDP1 cell noCPT 1%, TDP1 inh 3% and TDP1 cell CPT -28%.
Cc1occc1C(=O)N/N=C/C=C\c1ccccc1[N+](=O)[O-] was read as TGFb SMAD3 inh 5%, HepG2 tox 3%, TDP1 cell noCPT -28%, TDP1 inh 2%, TDP1 cell CPT inconclusive and IL1B secr inh -15.
COc1cc(C(C)=O)ccc1OCCCN1CCC(Cc2ccccc2)CC1 was read as TGFb SMAD3 inh 19%, HepG2 tox -20%, TDP1 cell noCPT inconclusive, TDP1 inh 6%, TDP1 cell CPT inconclusive and IL1B secr inh -55*.
`COc1ccc(C2C3=C(CC(C)(C)CC3=O)Oc3ncn(Cc4ccco4)c(=N)c32)cc1` (configuration not stated) gave TGFb SMAD3 inh -11%, HepG2 tox -32%, TDP1 cell noCPT -28%, TDP1 inh 9%, TDP1 cell CPT -18% and IL1B secr inh -60*.
Cc1nn(-c2ccccc2)c(C)c1/C=N/N1CCN(Cc2ccccc2)CC1 was read as TDP1 inh 22%.
`c1ccc(CN2CCN(c3ncccn3)CC2)nc1` gave TDP1 inh 1%.
`O=C(Nc1ccc(F)cc1)C(c1ccncc1)N1CCN(c2cccc(C(F)(F)F)n2)CC1` (configuration not stated) gave TDP1 cell noCPT 21µM*, TDP1 cell CPT inconclusive and IL1B secr inh -11.
